Assay outcomes: PubChem, National Center for Advancing Translational Sciences (NCATS)
Sampled rows, rich in hits. Any-hit rate of the full collection: about 19%.
TDP1 cell CPT = growth inhibition of DT40 Tdp1-/-;hTDP1 cells with camptothecin (screen for TDP1 inhibitors). chicken DT40 Tdp1-/-;hTDP1 cells + 20 nM CPT, ATP luminescence, 48 h. hit rate 12% among 420,000. AID 686979. Potency, µM (series often up to 46.2 µM), without a hit: at the top dose activity change, negative = growth inhibition, actives largely listed as inhibitors; note: potency is the fitted concentration of half-maximal effect; nearly all actives have a fitted effect of over 55% in size
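Chicken DT40 Tdp1-/- cells stably complemented with human TDP1 were seeded at 400 cells/well in medium containing 20 nM camptothecin, exposed to pin-transferred compounds, and grown at 37 °C for at least 48 hr. Viability was read as ATP luminescence.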
IL-1B inflam inh = blocks inflammasome-driven IL-1 beta release. THP-1 LPS/ATP IL-1B secretion, AlphaLISA, 16 h; active compounds read low. activity change, % at 57.5 µM. hit rate 4.7% among 360,000; in the data active = activity change below about -50%; inconclusive = mostly about -30% to -49%
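THP-1 cells pretreated 1 hr with compounds (up to 57.5 uM final), then stimulated with LPS (250 ng/mL final) plus ATP (1.25 mM final); secreted IL-1B measured by AlphaLISA after 16 hr, decreased signal indicating inhibition.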
TDP1 block = blocks human tyrosyl-DNA phosphodiesterase 1; hit rate 0.28% among 350,000; recombinant TDP1, AlphaScreen DNA substrate cleavage; Q9NUW8; Potency, µM (doses to about 130 µM), for inactives: top-dose activity change, negative = inhibition, hits mostly inhibitors; note: potency is the fitted concentration of half-maximal effect; nearly all actives have a fitted effect of over 40% in size
Target sequence (Q9NUW8 whole entry, looked up): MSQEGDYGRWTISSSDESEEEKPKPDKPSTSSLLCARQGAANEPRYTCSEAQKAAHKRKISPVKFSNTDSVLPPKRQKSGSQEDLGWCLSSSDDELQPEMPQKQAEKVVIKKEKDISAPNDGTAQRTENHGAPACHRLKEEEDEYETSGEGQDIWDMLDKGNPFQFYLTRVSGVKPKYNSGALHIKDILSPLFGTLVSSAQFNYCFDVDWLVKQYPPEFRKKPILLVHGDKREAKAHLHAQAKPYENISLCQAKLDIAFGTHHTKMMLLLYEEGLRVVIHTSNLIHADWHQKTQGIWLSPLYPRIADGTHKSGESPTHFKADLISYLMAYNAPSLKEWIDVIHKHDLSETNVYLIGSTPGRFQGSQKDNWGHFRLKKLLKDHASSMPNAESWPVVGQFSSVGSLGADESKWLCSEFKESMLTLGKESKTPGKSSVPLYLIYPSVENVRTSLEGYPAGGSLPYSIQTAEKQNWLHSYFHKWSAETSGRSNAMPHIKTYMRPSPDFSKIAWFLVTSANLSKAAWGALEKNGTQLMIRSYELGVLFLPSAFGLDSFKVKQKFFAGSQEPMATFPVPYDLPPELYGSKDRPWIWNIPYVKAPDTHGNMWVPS
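Steps: enzyme plus compound, 15 min RT; add biotin/phosphotyrosine-FITC oligonucleotide (15 nM final), react 5 min; add donor/acceptor beads (10 ug/ml final), 10 min; read AlphaScreen. Tdp1 at 1 nM final.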
TDP1 cell noCPT = qHTS for Inhibitors of human tyrosyl-DNA phosphodiesterase 1 (TDP1): qHTS in cells in absence of CPT; AID 686978, 2013; hit rate 15% among 420,000; Potency, µM (titrated, usually from 46.2 µM), for the others: at the top dose activity change, negative = growth inhibition, most hits filed as inhibitors; DT40 Tdp1-/- hTDP1 cells, no CPT, ATP luminescence, 48 h; note: potency is the fitted concentration of half-maximal effect; nearly all actives have a fitted effect of over 55% in size
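Luminescent ATP content (CellTiter-Glo) served as the growth readout. Knockout chicken DT40 cells expressing human TDP1 were exposed to compounds without camptothecin for a minimum 48 hr at 37 °C.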
Giardia kill = Giardia lamblia killing; AID 540267; activity change, % at 7.66 µM, hits read low; Giardia lamblia trophozoite viability; hit rate 0.15% among 340,000; in the data active = activity change below about -80%; inconclusive = between about -30% and that limit;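 note: parasites exposed to compound for two days anaerobically before the ATP read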
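ATP-content bioluminescence gauges trophozoite survival. Cells (100/well) receive compound and incubate anaerobically for 48 hrs at 37 deg C; detection reagent follows for 15-30 min at room temperature.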
ELG1 repair inh = inhibitors of ELG1-dependent DNA repair in HEK293T cells. hit rate 2.3% among 330,000. Potency, µM (doses to about 46.1 µM), for inactives: top-dose activity change, negative = inhibition, actives largely listed as inhibitors. HEK293T ELG1-luciferase reporter, luminescence, 16 h; DNA damage induced by 5-fluorouridine; note: potency is the fitted concentration of half-maximal effect; nearly all actives have a fitted effect of over 55% in size
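Quantitative HTS, concentration-response format. 2,000 cells/well co-treated with 5-fluorouridine and compound, 16 hr in 5% CO2 at 37 °C; ONE-Glo luminescence read after 30 min.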
Active calls of the source: *; ? = inconclusive; / = no result shown; [ ] = another dose, or the depositor's remark. Unless noted, calls come from the whole dose curve; as a rule, active = well fitted curve in the direction sought with a large enough effect; inconclusive = small, poorly fitted or top-dose-only effect, or another doubt; inactive = no such curve, though single readings can be large; an effect the other way counts as inactive or inconclusive. % is set by controls: 0 for no effect and ±100 for the full control effect.

SMILES | TDP1 cell CPT | IL-1B inflam inh | TDP1 block | TDP1 cell noCPT | Giardia kill | ELG1 repair inh
Cc1ccc(NC(=O)COC(=O)CCC2CCCC2)c(Br)c1 | -2% | 13 | 56µM* | -23% | 4 | 5%
O=C(CSc1nccn1-c1cccc(Cl)c1)NC1CCCC1 | -23% | -1 | 4% | 21µM* | -10 | -2%
Nc1ccc(-c2n[nH]c(=O)c3ccccc23)cc1N | 0.46µM* | 23 | 4% | ? | -4 | -4%
Cc1cccc(NC(=O)CC2S/C(=N/c3nccs3)N(C)C2=O)c1 (stereo unspecified) | -16% | 8 | 2% | -19% | -9 | -9%
COC(=O)c1cn(C(=O)c2ccc(OC)c(OC)c2)c2ccccc12 | ? | 8 | / | ? | -13 | -17%
C=CCNC(=S)N/N=C/c1ccc(N(CC)Cc2ccccc2)cc1 | 21µM* | -6 | 5% | 18µM* | 10 | ?
CCN(CC(=O)N1CCCC1)S(=O)(=O)c1ccc(OC)cc1 | -1% | 8 | / | -20% | 21 | 2%
O=C(NCCCN1CCN(c2ccc(F)cc2)CC1)c1cc2c(Cl)nc3ccccc3c2s1 | 7.3µM* | / | 3% | 4.6µM* | / | /
O=C(NN=Cc1c(F)c(F)c(F)c(F)c1F)c1ccc(NS(=O)(=O)c2cccs2)cc1 | ? | -99* | 1% | ? | 1 | 1%
CCN(Cc1ccccc1)C(=O)Cn1c(=O)cc(C)c2c(C)nn(-c3cccc(F)c3)c21 | 18µM* | / | 1% | 21µM* | / | /
O=C1C=C(c2ccc3ncccc3c2)C[C@@H](c2ccc3c(c2)OCO3)C1 | 2.1µM* | 9 | 6% | 2.6µM* | 8 | ?
Cc1occc(=O)c1OCc1ccc(Cl)cc1Cl | -23% | -14 | / | 3% | -5 | 0%
CCOC(=O)N1CCc2c(sc3c2c(=O)n(Cc2ccccc2)c(=O)n3CC(=O)Nc2ccc(C)c(C)c2)C1 | 5% | / | 6% | 2% | / | /
Cc1cc(Cl)ccc1NC(=O)CN(c1ccccc1Br)S(C)(=O)=O | ? | / | 0%[12.3 µM] | -29% | / | /
C[C@@H]1CN([C@@H](C)CO)C(=O)CCCn2cc(nn2)CO[C@H]1CN(C)S(=O)(=O)c1ccc(-c2ccccc2)cc1 | 9.2µM* | 34 | / | 6.5µM* | / | /
Cn1c(=O)c(-c2cccc(C#N)c2)nc2cnc(Oc3ccccc3)nc21 | 7% | / | / | 24% | / | /
COc1cc(/C=N/NC(=O)C(=O)NCC2CCCO2)ccc1O (stereo unspecified) | 7% | 6 | 5% | -3% | -2 | 12%
Cc1ccc(C(CC(=O)Nc2ccc(F)c(Cl)c2)N2Cc3ccccc3C2=O)cc1 (stereo unspecified) | ? | / | -3% | ? | / | /
Cc1c(Cl)cccc1NC(=O)CSc1nc(=O)n(Cc2cccnc2)c2c1CCC2 | -20% | / | 8% | -11% | / | /
CCCCCCCCN1C(=O)[C@H](CC(=O)N2CCOCC2)C[C@@]2(C(=O)OC)CCCCC=C12 | 18µM* | 0 | / | 15µM* | / | /
Cc1cccc(NC(=O)c2ccc3nc(N4CCOCC4)sc3c2)c1C | ? | -14 | / | ? | 24 | ?
CC1(C)C2CCC1(CS(=O)(=O)NCc1ccc(S(N)(=O)=O)cc1)C(=O)C2 (stereo unspecified) | 1% | 30 | 3% | 0% | 30 | -4%
CCNC(=O)C1CC(=O)N(CCCc2ccccc2)C(=Nc2ccccc2)S1 (stereo unspecified) | ? | 9 | / | -26% | -12 | 0%
CCCCCc1cc(=O)oc2c(C(CCN3CCN(c4ccccc4)CC3)c3ccc(N(C)C)cc3)c(OC)cc(OC)c12 (stereo unspecified) | 21µM* | -16 | 9% | ? | 11 | ?
CCCCCCN1CC(O)=C(c2ccccc2)C1=N | -4% | 10 | 2% | -1% | -17 | 18%
SMILES | TDP1 cell CPT | IL-1B inflam inh | TDP1 block | TDP1 cell noCPT | Giardia kill | ELG1 repair inh
CN(CC(=O)NCc1ccco1)S(=O)(=O)c1ccc2c(c1)c(=O)n(C)c(=O)n2C | 0% | 10 | / | 2% | 7 | 5%
Fc1ccccc1Cn1c(-c2ccccc2)nc2ccccc21 | ? | / | 5% | 7.3µM* | / | /
O=S(=O)(NCCc1csc2nc(-c3ccc(F)cc3)nn12)c1ccc(Br)cc1 | ? | / | -3% | ? | / | /
Cc1cc(C(=O)CN2C(=O)C(=O)N(CC(C)C)C2=O)c(C)n1-c1ccccc1F | 8% | -2 | 8% | 2% | 29 | ?
Cc1ccc(Cl)cc1N1CCN(C(=O)C2CCN(S(=O)(=O)c3cnc[nH]3)CC2)CC1 | ? | -4 | -3% | ? | -24 | -14%
COc1ccccc1N1CCN(Cc2nc(-c3cc(OC)c(OC)c(OC)c3)no2)CC1 | 23µM* | / | 9% | 18µM* | / | /
CC(C)[C@H](NC(=O)N1CCn2c1nc1ccccc12)C(=O)NCc1ccc(F)cc1 | ? | -94* | 7% | -19% | -5 | 3%
COc1ccc(S(=O)(=O)N2CCCC(C(=O)Nc3cccnc3)C2)cc1Cl (stereo unspecified) | 16µM* | -15 | 2% | 15µM* | -18 | 23µM*
COc1cc(OC)c(NC(=O)c2nnn(Cc3ccc(C)cc3)c2N)cc1Cl | 18µM* | / | 5% | 12µM* | / | /
C/C(=N\Nc1nc(C)cc(-c2ccccc2)n1)c1cccc(N)c1 | ? | 5 | / | 21µM* | 18 | ?
COCCN1C(=O)c2ccccc2C1c1nc2ccccc2[nH]1 (stereo unspecified) | 5% | 21 | / | 10% | / | /
Cc1ccc(SCCN2CCC(C)CCC2=O)cc1 (stereo unspecified) | -20% | 7 | / | ? | -28 | ?
CN1CCN(CC(=O)Nc2ccc(Cl)cc2Cl)CC1 | -13% | -8 | 4% | -1% | -10 | 16%
